Among the data in PubChem BioAssay (EPA / NIEHS) are outcome and AC50 values, retold here.

Where “and” joins values, the source holds several entries; their conditions need not be identical. Identical values can stand only once. Where a structure was tested more than once in an assay, its records may differ in their call. Calls of active or inactive are those of the source. The calls were made as follows: active = hit-call score of the fitted dose curve at least 0.9, where 1 is the maximum; inactive = score below 0.9.

Test [1] has as its target Transcription factor E2F1 (Homo sapiens) (UniProt Q01094). The test can be described thus: ATG_E2F_CIS: Attagene CIS-FACTORIAL HepG2 Assay for human E2F Transcription Factor 1 (AID 2282935). The following applies: HepG2 Attagene cis-reporter, E2F reporter RNA transcripts; actives raise or lower the signal. In outline:
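First, HepG2 cells were transfected with reporter transcription units. Next, they were dosed for 24 h. Then RNA was isolated, converted to cDNA, PCR-amplified, FAM-labeled, HpaI-digested and analyzed by capillary electrophoresis.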

Test [2] in a line: ATG_E_Box_CIS: Attagene CIS-FACTORIAL HepG2 Assay for human Enhancer Box (E-box) (AID 2282936). The note with it: HepG2 E-box cis-reporter transcription, actives raise or lower the signal. In outline: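 Endogenous transcription factor activity was sensed in human HepG2 liver cells through transfected cis-promoter reporter units. After 24 h of dosing, total RNA was reverse-transcribed and reporter cDNA resolved by capillary electrophoresis.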

Test [3] can be described thus: ATG_M_61_CIS: Attagene CIS-FACTORIAL HepG2 Assay for M61 Transcription Factor (Internal Marker) (AID 2282937). The following applies: HepG2 Attagene CIS-FACTORIAL M61 internal marker reporter; actives raise or lower the signal. The gist of the method:
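Readout is reporter mRNA by RT-PCR, fluorescent primer extension and capillary electrophoresis, with gain or loss fitted relative to DMSO. Transfected HepG2 cells carrying endogenous-TF-driven cis reporters were exposed to chemicals for 24 hours.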

The nature of test [4]: ATG_EGR_CIS: Attagene CIS-FACTORIAL HepG2 Assay for human Early Growth Response 1 (EGR1) (AID 2282938). The note with it: HepG2 Attagene CIS-FACTORIAL EGR reporter mRNA; actives raise or lower the signal. The gist of the method:
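After 24 h compound exposure, RNA from reporter-transfected HepG2 cells was reverse-transcribed, PCR-amplified, fluorescently labelled and resolved by capillary electrophoresis. EGR1 reporter transcript changes, up or down, were fitted against DMSO, reflecting endogenous transcription-factor activity.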

A short description of test [5]: ATG_M_19_CIS: Attagene CIS-FACTORIAL HepG2 Assay for M19 Transcription Factor (Internal Marker) (AID 2282939). The note with it: HepG2 Attagene CIS-FACTORIAL M19 internal marker reporter; actives raise or lower the signal. In outline:
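Background-control endpoint from a multiplexed HepG2 reporter panel. Cells carrying cis-regulated reporter constructs are treated 24 h, then reporter transcripts are amplified, fluorescently labelled and sized by capillary electrophoresis. DMSO defines baseline.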

Test [6] is described as follows: ATG_ERE_CIS: Attagene CIS-FACTORIAL HepG2 Assay for Estrogen Response Element (ERE) (AID 2282940). The following applies: HepG2 ERE cis-reporter, Attagene RNA transcript; actives raise or lower the signal. In outline:
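Cells used were human hepatoma HepG2, transfected with multiple reporter transcription units under cis-regulatory promoters. Reporter mRNA, read 24 h post-dosing via fluorescent RT-PCR products on capillary electrophoresis, was fitted bidirectionally relative to DMSO.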

A short description of test [7]: ATG_Ets_CIS: Attagene CIS-FACTORIAL HepG2 Assay for human Erythroblast Transformation Specific (ETS) (AID 2282941). The note with it: HepG2 ETS cis-reporter transcription, actives raise or lower the signal. The gist of the method: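 Cis-regulated reporter mRNA induction in HepG2 (transient transfection), 24 h exposure, RT-PCR plus capillary electrophoresis detection; DMSO serves as negative control and baseline.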

Test [8] deals with Hepatocyte nuclear factor 3-beta (Homo sapiens) (UniProt Q9Y261). The test can be described thus: ATG_FoxA2_CIS: Attagene CIS-FACTORIAL HepG2 Assay for human Forkhead box A2 (FOXA2) (AID 2282942). The note with it: HepG2 cis-reporter transcription factor activity, 24 h; actives raise or lower the signal. In outline:
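Endogenous transcription factor activity is captured via cis-element-driven reporter transcripts in transfected HepG2. Total RNA taken at 24 h post-dosing; labelled RT-PCR products resolved by capillary electrophoresis. Gain or loss fitted versus DMSO.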

A short description of test [9]: ATG_FoxO_CIS: Attagene CIS-FACTORIAL HepG2 Assay for human Forkhead box O (FoxO) (AID 2282943). The following applies: HepG2 Attagene cis-reporter, FoxO element, mRNA; actives raise or lower the signal. The gist of the method: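 Values reflect reporter mRNA induction or loss in HepG2 cells 24 h post-dosing, fitted bidirectionally with DMSO as negative control and baseline. Detection used RT-PCR and fluorescence capillary electrophoresis.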

Test [10] is described as follows: ATG_GATA_CIS: Attagene CIS-FACTORIAL HepG2 Assay for human GATA Binding Protein (AID 2282944). The note with it: HepG2 GATA cis-element reporter, Attagene multiplex mRNA; actives raise or lower the signal. The gist of the method:
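Endogenous transcription factor activity was captured through cis-promoter-driven reporters in transfected HepG2 cells. After 24 h exposure, reporter transcripts were quantified by RT-PCR with fluorescent capillary electrophoresis, and responses fitted both directions against DMSO.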

Test [11] in a line: ATG_GLI_CIS: Attagene CIS-FACTORIAL HepG2 Assay for human Zinc Finger Protein GLI1 (AID 2282945). The following applies: HepG2, Attagene cis-factorial reporter mRNA, GLI element; actives raise or lower the signal. In outline:
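HepG2 cells transiently transfected with cis-promoter multiplexed reporter units report endogenous transcription factor activity. After 24 h chemical exposure, reporter mRNA was quantified by RT-PCR, 6-FAM labelling, HpaI digestion and capillary electrophoresis, with bidirectional fitting against DMSO.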

Test [12] in a line: ATG_ISRE_CIS: Attagene CIS-FACTORIAL HepG2 Assay for human Interferon Regulatory Factor 1 (IRF1) binding to an Interferon-Stimulated Response Element (ISRE) (AID 2282948). The note with it: HepG2 ISRE cis-reporter (Attagene), mRNA transcription readout; actives raise or lower the signal. The gist of the method: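 Multiplexed mRNA reporter readout in human liver HepG2 cells: cis-element-driven reporters transfected, compound added for 24 h, transcripts amplified, fluorescently labelled and sized by capillary electrophoresis; curve fitting bidirectional against DMSO.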

The nature of test [13]: ATG_M_32_CIS: Attagene CIS-FACTORIAL HepG2 Assay for M32 Transcription Factor (Internal Marker) (AID 2282949).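 Also: background control marker of the multiplexed CIS panel rather than a real target.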 The following applies: HepG2 Attagene cis-factorial M32 reporter, mRNA; actives raise or lower the signal. In outline: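 HepG2 transfectants (cis-regulated reporter transcription units) dosed 24 h. Reporter mRNA by RT-PCR plus CE, analysed as gain or loss relative to DMSO.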

The nature of test [14]: ATG_M_06_CIS: Attagene CIS-FACTORIAL HepG2 Assay for M06 Transcription Factor (Internal Marker) (AID 2282950). The note with it: HepG2 Attagene CIS-FACTORIAL M06 internal marker reporter; actives raise or lower the signal. In outline:
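Steps: transfect HepG2 with multiplexed cis-element reporter constructs; dose chemical 24 h; extract RNA with DNase treatment; reverse-transcribe, PCR-amplify, 6-FAM label, HpaI digest; separate fragments by capillary electrophoresis. Activity fitted both directions versus DMSO.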

Test [15] deals with Hypoxia-inducible factor 1-alpha (Homo sapiens) (UniProt Q16665). As to the kind of experiment: ATG_HIF1a_CIS: Attagene CIS-FACTORIAL HepG2 Assay for human Hypoxia Inducible Factor 1 (HIF1A) (AID 2282951). The following applies: HepG2 Attagene cis-factorial HIF1a reporter transcription; actives raise or lower the signal. The gist of the method: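 Activity is fitted in both directions relative to DMSO. Reporter transcripts are read by RT-PCR, fluorescent primer extension and capillary electrophoresis after 24 h chemical treatment. The cells are HepG2 carrying transiently transfected cis-element-driven reporter units responding to endogenous factors.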
Hypoxia-inducible factor 1-alpha (Homo sapiens), sequence (Q16665 whole entry, looked up): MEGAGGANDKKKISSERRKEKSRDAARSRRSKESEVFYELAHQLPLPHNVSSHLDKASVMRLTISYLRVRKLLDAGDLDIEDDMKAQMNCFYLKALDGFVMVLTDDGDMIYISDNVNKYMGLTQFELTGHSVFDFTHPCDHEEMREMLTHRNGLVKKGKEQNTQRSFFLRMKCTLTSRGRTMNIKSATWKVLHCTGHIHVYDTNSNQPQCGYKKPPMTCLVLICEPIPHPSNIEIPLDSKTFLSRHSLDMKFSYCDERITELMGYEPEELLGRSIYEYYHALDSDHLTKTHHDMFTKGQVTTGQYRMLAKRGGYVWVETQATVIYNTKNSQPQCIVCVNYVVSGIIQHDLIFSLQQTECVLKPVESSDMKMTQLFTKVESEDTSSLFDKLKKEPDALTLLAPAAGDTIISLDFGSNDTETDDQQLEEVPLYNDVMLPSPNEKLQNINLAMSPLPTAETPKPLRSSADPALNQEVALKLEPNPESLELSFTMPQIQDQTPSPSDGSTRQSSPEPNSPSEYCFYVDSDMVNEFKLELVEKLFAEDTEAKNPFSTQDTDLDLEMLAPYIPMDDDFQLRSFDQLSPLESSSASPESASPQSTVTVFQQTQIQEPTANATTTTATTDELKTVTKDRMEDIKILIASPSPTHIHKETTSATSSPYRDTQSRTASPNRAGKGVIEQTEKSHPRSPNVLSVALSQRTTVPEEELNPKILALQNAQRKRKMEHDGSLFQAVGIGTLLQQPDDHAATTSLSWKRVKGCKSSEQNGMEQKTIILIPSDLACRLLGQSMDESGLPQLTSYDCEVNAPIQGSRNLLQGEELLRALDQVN

The target in test [16] is Hepatocyte nuclear factor 6 (Homo sapiens) (UniProt Q9UBC0). As to the kind of experiment: ATG_HNF6_CIS: Attagene CIS-FACTORIAL HepG2 Assay for human Hepatocyte Nuclear Factor 6 (HNF6) (AID 2282952). The note with it: HepG2 Attagene cis-factorial HNF6 reporter transcription; actives raise or lower the signal. The gist of the method: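 Using cis-element reporters in HepG2 liver cells, the assay tracks endogenous factor-driven transcription 24 h post-dosing. Signal comes from 6-FAM-labelled, HpaI-digested RT-PCR fragments, with gain or loss scored against DMSO.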
Hepatocyte nuclear factor 6 (Homo sapiens), sequence (Q9UBC0 whole entry, looked up, the tested form may be a part): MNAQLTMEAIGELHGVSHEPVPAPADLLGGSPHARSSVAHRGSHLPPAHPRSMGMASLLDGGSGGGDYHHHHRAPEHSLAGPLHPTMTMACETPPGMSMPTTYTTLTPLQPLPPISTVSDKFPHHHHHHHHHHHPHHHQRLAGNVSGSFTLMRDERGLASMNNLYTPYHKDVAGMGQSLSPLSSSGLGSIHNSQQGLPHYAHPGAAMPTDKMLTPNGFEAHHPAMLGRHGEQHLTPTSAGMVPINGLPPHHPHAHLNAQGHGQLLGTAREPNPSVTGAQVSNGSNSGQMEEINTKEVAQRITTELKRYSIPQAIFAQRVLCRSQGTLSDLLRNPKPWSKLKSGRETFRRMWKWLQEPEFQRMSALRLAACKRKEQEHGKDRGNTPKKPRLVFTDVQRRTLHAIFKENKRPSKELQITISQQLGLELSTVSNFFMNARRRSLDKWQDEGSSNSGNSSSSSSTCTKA

The target of test [17] is Heat shock factor protein 1 (Homo sapiens) (UniProt Q00613). As to the kind of experiment: ATG_HSE_CIS: Attagene CIS-FACTORIAL HepG2 Assay for human Heat Shock Transcription Factor 1 (HSE) (AID 2282953). The note with it: HepG2 HSE cis-reporter, Attagene RNA transcription; actives raise or lower the signal. The gist of the method: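 Cells were transfected with cis-element-driven reporter constructs, dosed for 24 h, then total RNA was reverse-transcribed and reporter cDNA amplified, FAM-labelled and digested with HpaI. Fragments were resolved by capillary electrophoresis; gain or loss was fitted against DMSO.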
Heat shock factor protein 1 (Homo sapiens), sequence (Q00613 whole entry, looked up, the tested form may be a part): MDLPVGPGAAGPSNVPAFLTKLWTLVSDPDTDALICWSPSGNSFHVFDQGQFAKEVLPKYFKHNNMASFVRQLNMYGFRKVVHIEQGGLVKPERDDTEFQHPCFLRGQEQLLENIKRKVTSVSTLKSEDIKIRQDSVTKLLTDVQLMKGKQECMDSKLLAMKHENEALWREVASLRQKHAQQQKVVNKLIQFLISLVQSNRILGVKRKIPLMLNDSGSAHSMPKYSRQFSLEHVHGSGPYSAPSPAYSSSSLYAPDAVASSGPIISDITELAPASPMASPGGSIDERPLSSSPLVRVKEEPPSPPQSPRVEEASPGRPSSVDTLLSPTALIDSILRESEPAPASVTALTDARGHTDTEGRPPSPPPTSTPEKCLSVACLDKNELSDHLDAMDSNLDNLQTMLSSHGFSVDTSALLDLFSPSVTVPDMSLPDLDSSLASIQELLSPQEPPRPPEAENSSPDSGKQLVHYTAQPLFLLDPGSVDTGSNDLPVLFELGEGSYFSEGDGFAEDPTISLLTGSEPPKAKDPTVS

A short description of test [18]: ATG_PBREM_CIS: Attagene CIS-FACTORIAL HepG2 Assay for human Phenobarbital-responsive Enhancer Module (PBREM) (AID 2282955). The note with it: HepG2 PBREM cis-reporter, Attagene multiplexed transcription; actives raise or lower the signal. In outline: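 Endogenous transcription factor activity was read from reporter transcripts in transiently transfected human HepG2 liver cells after 24 h dosing. RT-PCR products were fluorescently labelled, HpaI-cut and sized by capillary electrophoresis; activity fitted bidirectionally against DMSO baseline.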

Test [19] in a line: ATG_GRE_CIS: Attagene CIS-FACTORIAL HepG2 Assay for human Glucocorticoid Response Elements (GRE) (AID 2282947). The following applies: HepG2 GRE cis-reporter, Attagene multiplex mRNA; actives raise or lower the signal. In outline:
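Cells (HepG2) bearing transfected cis-promoter reporter transcription units were treated with chemical for 24 hours. Reporter mRNA was measured via RT-PCR with capillary electrophoresis, and activity was fitted in both directions relative to DMSO.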

Test [20] in a line: ATG_MRE_CIS: Attagene CIS-FACTORIAL HepG2 Assay for human Metal Responsive Element (MRE) (AID 2282954). The following applies: HepG2 MRE cis-reporter transcription, Attagene multiplex; actives raise or lower the signal. In outline: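 Cells were transfected with cis-promoter reporter transcription units, then dosed for 24 h. RNA was reverse-transcribed, amplified, fluorescently labelled and resolved by capillary electrophoresis, and activity was fitted in both directions relative to DMSO.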

Transcription factor E2F1 (Homo sapiens), sequence (Q01094 whole entry, looked up): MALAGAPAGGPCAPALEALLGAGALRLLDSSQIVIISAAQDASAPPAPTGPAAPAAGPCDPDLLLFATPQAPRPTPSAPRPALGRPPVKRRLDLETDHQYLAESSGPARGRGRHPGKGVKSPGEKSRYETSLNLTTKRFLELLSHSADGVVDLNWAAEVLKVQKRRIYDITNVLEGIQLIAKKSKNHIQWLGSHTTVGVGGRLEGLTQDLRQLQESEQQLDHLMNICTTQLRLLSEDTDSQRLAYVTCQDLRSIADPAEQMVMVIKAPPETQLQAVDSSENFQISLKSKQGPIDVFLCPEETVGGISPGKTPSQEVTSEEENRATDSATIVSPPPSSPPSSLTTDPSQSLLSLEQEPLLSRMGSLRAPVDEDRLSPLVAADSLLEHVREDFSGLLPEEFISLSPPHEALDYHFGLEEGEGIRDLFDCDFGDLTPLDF
Hepatocyte nuclear factor 3-beta (Homo sapiens), sequence (Q9Y261 whole entry, looked up): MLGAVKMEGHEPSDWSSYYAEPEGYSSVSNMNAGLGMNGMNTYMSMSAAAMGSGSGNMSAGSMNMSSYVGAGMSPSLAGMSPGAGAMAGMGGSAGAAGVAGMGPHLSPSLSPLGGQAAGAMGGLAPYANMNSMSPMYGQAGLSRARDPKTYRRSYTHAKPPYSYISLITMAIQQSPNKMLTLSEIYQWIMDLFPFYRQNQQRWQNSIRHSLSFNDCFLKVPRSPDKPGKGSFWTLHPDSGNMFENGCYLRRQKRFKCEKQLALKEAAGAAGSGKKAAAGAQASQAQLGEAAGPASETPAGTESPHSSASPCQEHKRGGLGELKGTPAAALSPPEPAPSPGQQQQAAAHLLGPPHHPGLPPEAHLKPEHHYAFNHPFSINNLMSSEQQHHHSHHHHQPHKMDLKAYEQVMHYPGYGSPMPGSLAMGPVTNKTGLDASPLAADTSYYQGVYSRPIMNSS

Broadly, the AC50 is the concentration giving half of the maximal activity seen. Consider `OCc1c[nH]c2ccccc12`, for which the outcome in test [1], in test [2], in test [3], in test [4], in [5] and in test [7] was inactive. The molecule was called inactive in [8], in test [9], in [10], in test [11], in [12] and in [13]. Besides, the result in [14], in test [15], in [16] and in test [18] was inactive. Besides, the AC50 was 8.17 µM (active) [middle of 5 runs] in test [6]; 1.72 µM (active) and 512 nM (active) and 1.85 µM (active) in [8]; 27.1 µM (active) and 140 µM (active) and 32.2 µM (active) in test [12]; 2.91 µM (active) and 19.8 µM (active) and 1.45 µM (active) in test [15]; 176 µM (active) [middle of 5 runs] in test [17]; 5.11 µM (active) [middle of 4 runs] in [18].

As to `COS(C)(=O)=O`, the call in [1], in test [2], in test [3], in [4], in [5] and in test [6] was inactive. Besides, the result in test [7], in test [8], in test [9], in test [10], in [11] and in test [19] was inactive. Also, the molecule was called inactive in [12], in [13], in test [14], in test [15], in test [17] and in [18].

For the molecule `O=C(O)c1cccc(C(=O)O)c1`, the molecule was called inactive in test [1], in test [2], in test [3], in [4], in [5] and in [6]. The outcome in test [7], in test [8], in test [9], in [10], in test [11] and in test [19] was inactive. Moreover, the outcome in test [12], in test [14], in test [15], in test [16], in test [17] and in [20] was inactive.

As to `c1ccc2ncccc2c1`, the call in test [1], in [2], in test [3], in test [4], in [5] and in test [6] was inactive. Besides, the molecule was called inactive in [7], in [8], in test [9], in [10], in [11] and in test [19]. For the same molecule, the molecule was called inactive in test [12], in [14], in test [15], in [16], in [17] and in test [18].

On to `OCCC(F)(F)C(F)(F)C(F)(F)C(F)(F)F`, for which the molecule was classed as inactive in [1], in test [2], in [3], in test [4], in [5] and in [6]. Besides, the outcome in test [7], in test [8], in test [9], in test [10], in [11] and in test [19] was inactive. Further, the result in test [12], in test [13], in test [14], in test [15], in test [17] and in test [18] was inactive.

On to `CCCCCCCC/C=C\CCCCCCCC(=O)OC[C@@H](O)[C@H]1OC[C@H](O)[C@H]1O`, for which the result in test [1], in [2], in [3], in [4], in test [5] and in test [6] was inactive. Also, the outcome in [7], in [8], in [9], in test [10], in [11] and in [19] was inactive. Besides, the outcome in [12], in test [14], in test [15], in test [16], in test [17] and in [20] was inactive.

Regarding `OCC(CO)(CO)CO`, the call in test [1], in test [2], in test [3], in test [4], in test [5] and in test [6] was inactive. Also, the result in test [8], in test [9], in test [10], in test [11], in test [12] and in test [14] was inactive. The molecule was called inactive in test [15], in test [17], in test [20] and in [18]. In addition, the AC50 in test [6] was 100 µM (active).
